Test results reported in paper PMC5540273 (PLoS ONE, 2017).

Columns and labels:
Conditions in all cases: concentration: 1 μM, replicates: in singlicate; n = 1
GRK1 = tested on: GRK1
GRK2 = tested on: T1, GRK2
T1 construct: gene ADRBK1

GRK3 = tested on: T2, GRK3
T2 construct: gene ADRBK2

GRK4 = tested on: GRK4
GRK7 = tested on: GRK7
GSK3A = tested on: GSK3A
GSK3B = tested on: GSK3B
HASPIN = tested on: T3, HASPIN
T3 construct: gene GSG2

HCK = tested on: HCK
HIPK1 = tested on: HIPK1
HIPK2 = tested on: HIPK2
HIPK3 = tested on: HIPK3
HIPK4 = tested on: HIPK4
HPK1 = tested on: HPK1
HUNK = tested on: HUNK
ICK = tested on: ICK
IGF1R = tested on: IGF1R
IKK-alpha = tested on: T4, IKK-alpha
T4 construct: gene CHUK

IKK-beta = tested on: T5, IKK-beta
T5 construct: gene IKBKB

IKK-epsilon = tested on: T6, IKK-epsilon
T6 construct: gene IKBKE
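Further: KINOMEscan kinase panel screen.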

| SMILES | %Inh (GRK1) | %Inh (GRK2) | %Inh (GRK3) | %Inh (GRK4) | %Inh (GRK7) | %Inh (GSK3A) | %Inh (GSK3B) | %Inh (HASPIN) | %Inh (HCK) | %Inh (HIPK1) | %Inh (HIPK2) | %Inh (HIPK3) | %Inh (HIPK4) | %Inh (HPK1) | %Inh (HUNK) | %Inh (ICK) | %Inh (IGF1R) | %Inh (IKK-alpha) | %Inh (IKK-beta) | %Inh (IKK-epsilon) |
| --- | --- | --- | --- | --- | --- | --- | --- | --- | --- | --- | --- | --- | --- | --- | --- | --- | --- | --- | --- | --- |
| CN1c2ccc(-c3ccc(C(=O)NCCO)cc3)cc2-c2[nH]ncc2S1(=O)=O | 4% | 0% | 0% | 1% | 22% | 8% | 32% | 21% | 16% | 67% | 52% | 39% | 16% | 22% | 0% | 0% | 7% | 0% | 0% | 31% |
| COC(=O)c1cccc(NC(=O)NCCNc2ccnc(Nc3ccc(F)cc3)n2)c1 [GSK1379883] | 0% | 0% | 17% | 2% | 0% | 19% | 0% | 37% | 0% | 0% | 0% | 0% | 0% | 45% | 90% | 0% | 6% | 0% | 0% | 1% |
| O=C(CCO)NCCn1ccc2ncnc(Nc3ccc(Oc4cccc(C(F)(F)F)c4)c(Cl)c3)c21 | 13% | 0% | 0% | 0% | 0% | 6% | 0% | 0% | 36% | 19% | 0% | 0% | 0% | 7% | 0% | 0% | 0% | 0% | 0% | 0% |
| Cc1ccc(O)cc1Nc1cc(C(F)(F)F)nc2ccc(-c3ccncc3)cc12 [GW630823] | 0% | 0% | 0% | 0% | 0% | 5% | 0% | 0% | 18% | 8% | 0% | 0% | 9% | 0% | 3% | 0% | 5% | 0% | 0% | 0% |
| Cl.Cn1ccc(-c2cccc(Nc3ccnc4cc(-c5nccs5)ccc34)c2)n1 [GW525701] | 1% | 0% | 64% | 0% | 0% | 0% | 12% | 8% | 0% | 0% | 0% | 0% | 0% | 34% | 22% | 11% | 21% | 30% | 11% | 31% |
| O=c1cc(N2CCOCC2)nc2n(Cc3cccc(Cl)c3)ccn12 [GSK2296823] | 15% | 0% | 12% | 47% | 0% | 28% | 7% | 0% | 0% | 12% | 0% | 18% | 0% | 37% | 0% | 19% | 1% | 3% | 17% | 35% |
| Cc1ccc(NC(=O)c2cccc(C#N)c2)cc1-c1ccc(C(=O)Nc2ccncc2)cc1 [GSK1398463] | 0% | 0% | 20% | 11% | 0% | 20% | 9% | 0% | 37% | 0% | 0% | 8% | 0% | 40% | 0% | 35% | 14% | 32% | 36% | 15% |
| Cn1ccc2ncnc(Nc3ccc(Oc4cccc(Cl)c4)c(Cl)c3)c21 | 25% | 51% | 0% | 7% | 20% | 22% | 23% | 21% | 25% | 32% | 37% | 22% | 3% | 2% | 0% | 12% | 0% | 3% | 7% | 11% |
| Cl.c1ccc(Cn2ncc3cc(Nc4ncnc5ccccc45)ccc32)cc1 [GW273749] | 0% | 0% | 0% | 0% | 0% | 10% | 14% | 8% | 0% | 0% | 0% | 0% | 0% | 20% | 0% | 0% | 0% | 0% | 31% | 24% |
| O=C(NCCCN1CCCC1=O)c1cnc(NCc2cc(Cl)ccc2Cl)nc1NC1CCNCC1 | 33% | 2% | 22% | 0% | 68% | 0% | 0% | 0% | 3% | 5% | 0% | 0% | 13% | 20% | 0% | 0% | 0% | 0% | 0% | 0% |
| CSc1nn2c(=O)cc(N3CCOCC3)nc2n1Cc1cccc(Cl)c1Cl [GSK2347225] | 20% | 0% | 0% | 17% | 0% | 16% | 8% | 0% | 0% | 11% | 0% | 17% | 2% | 25% | 25% | 0% | 0% | 0% | 0% | 28% |
